Measurements taken from PubChem BioAssay (NCATS).
Records with an inconclusive call do not appear. A call without a number means that no potency is given here. The source made the active and inactive calls. The call rests on the fitted dose curve; in most records, active means well fitted cell-killing curve with a large enough effect; inconclusive means small, poorly fitted or top-dose-only effect, or effect the other way; inactive means flat fitted curve, though single readings scatter.

Tests used:
Assay in all cases: Primary qHTS to identify gynecologic anti-cancer compounds using libraries of approved drugs and bioactive compounds (AID 1345084); further: nearly all actives have a fitted effect of over 55% in size
Details in all cases: Gynecologic cancer cell panel viability, ATPlite luminescence, 48 h; series mostly up to 57.5 µM
OV90 = system: OV90
In short: (§1)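 Cytotoxicity screen measuring ATP content by luciferase luminescence. Each compound is applied at five concentrations for 48 h at 37 C with 5% CO2.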

PA-1 = system: PA-1
In short: as §1

SKOV3 = system: SKOV3
In short: as §1

Tov-21-G = system: Tov-21-G
In short: as §1

Tov112D = system: Tov112D
In short: as §1
Potency means the concentration at half of the fitted maximal effect.

Structure (SMILES)	Potency (OV90)	Potency (PA-1)	Potency (SKOV3)	Potency (Tov-21-G)	Potency (Tov112D)	activity change, negative = cytotoxicity (OV90)	activity change, negative = cytotoxicity (PA-1)	activity change, negative = cytotoxicity (SKOV3)	activity change, negative = cytotoxicity (Tov-21-G)	activity change, negative = cytotoxicity (Tov112D)
C=C[C@@H]1[C@H](O[C@@H]2O[C@H](CO)[C@@H](O)[C@H](O)[C@H]2O)OC=C(C(=O)O)[C@H]1CCOC(=O)/C=C/c1ccc(O)c(O)c1	inactive	inactive	inactive	inactive	inactive					
COc1cc(/C=C/CO)cc(OC)c1O[C@@H]1O[C@H](CO[C@@H]2O[C@H](CO)[C@@H](O)[C@H](O)[C@H]2O)[C@@H](O)[C@H](O)[C@H]1O	inactive	inactive	inactive	inactive	inactive					
COc1cc(Nc2nc3ccccc3nc2NS(=O)(=O)c2ccc(NC(=O)c3ccc(OC)c(C)c3)cc2)cc(OC)c1	inactive	inactive	inactive	inactive	inactive					
O=C(/C=C/c1ccccc1)OC[C@]12O[C@H]1[C@@H](O)[C@@H]1C=CO[C@@H](O[C@@H]3O[C@H](CO)[C@@H](O)[C@H](O)[C@H]3O)[C@@H]12	inactive	inactive	inactive	inactive	inactive					
C=C1C[C@@]23CCC4[C@@](C)(CCC[C@@]4(C)C(=O)OC)C2CC[C@@H]1C3 (stereo not given in full)	inactive	inactive	inactive	inactive	inactive					
CC(O)/C=C/C1(O)C(C)C(O[C@@H]2O[C@H](CO)[C@@H](O)[C@H](O)[C@H]2O)C(O)CC1(C)C (stereo not given in full)	inactive	inactive	inactive	inactive	inactive					
CC1(C)CC2C(C1)C(C)(O)C13CC1(COC3=O)C2O (stereo not given)	inactive	inactive	inactive	inactive	inactive					
CC1=CC(=O)CC(C)(C)C1/C=C/C(C)O[C@@H]1O[C@H](CO)[C@@H](O)[C@H](O)[C@H]1O[C@@H]1OC[C@](O)(CO)[C@H]1O (stereo not given in full)	inactive	inactive	inactive	inactive	inactive					
O=C(O)/C=C/c1ccc(O)c(O[C@@H]2O[C@H](CO)[C@@H](O)[C@H](O)[C@H]2O)c1	inactive	inactive	inactive	inactive	inactive					
C/C1=C\CCC2=C[C@@H](OC2=O)c2c(C)coc2C1	inactive	inactive	inactive	inactive	inactive					
Cc1cc(C)cc(C(=O)NOCCCCCC(=O)NO)c1	3.98 µM (active)	0.891 µM (active)	3.16 µM (active)	8.91 µM (active)	3.55 µM (active)					
Nc1nc2c(ncn2[C@@H]2O[C@H](CO)[C@@H](O)[C@H]2O)c(=O)[nH]1	inactive	inactive	inactive	inactive	inactive					
C/C=C/C(O)C1OC(=O)CC1Nc1ccc(C(=O)O)cc1 (stereo not given)	inactive	inactive	inactive	inactive	inactive					
COc1ccc(C(=O)C2CCN(CC(=O)N(Cc3nc4c(c(=O)[nH]3)COCC4)CC3CC3)CC2)cc1	inactive	inactive	inactive	inactive	inactive					
C[C@H]1O[C@@H](O[C@H]2CC[C@@]3(C)C(CC[C@]4(C)C3CC=C3C5CC(C)(C)CC[C@]5(C(=O)O)CC[C@]34C(=O)O)C2(C)C)[C@H](O)[C@@H](O)[C@@H]1O (stereo not given in full)	inactive	inactive	inactive	inactive	inactive					
COc1c(C)c(OCC(O)C(C)(C)O)cc2c1COC2=O (stereo not given)	inactive	inactive	inactive	inactive	inactive					
CC(=O)O[C@@H]1[C@H](O[C@@H]2O[C@@H](CO)[C@H](O)[C@H]2O)[C@@H](O[C@@H]2O[C@@H](C)[C@H](O[C@@H]3OC[C@@H](O)[C@H](O)[C@H]3O)[C@@H](O)[C@H]2O)[C@H](OC(=O)[C@]23CCC(C)(C)C[C@H]2C2=CCC4[C@@]5(C)CC[C@H](O[C@@H]6O[C@H](C(=O)O)[C@@H](O)[C@H](O)[C@H]6O[C@@H]6O[C@H](CO)[C@H](O)[C@H](O)[C@H]6O)[C@@](C)(C=O)C5CC[C@@]4(C)[C@]2(C)CC3)O[C@@H]1C (stereo not given in full)						12.8% [at 6.55 µM] (inactive)	11.1% [at 6.55 µM] (inactive)	0% [at 6.55 µM] (inactive)	4.85% [at 6.55 µM] (inactive)	12.7% [at 6.55 µM] (inactive)
COc1cccc2cc3c(c(O[C@@H]4O[C@H](CO[C@@H]5O[C@H](CO)[C@@H](O)[C@H](O)[C@H]5O)[C@@H](O)[C@H](O)[C@H]4O)c12)C(C)OC3=O (stereo not given in full)	inactive	inactive	inactive	inactive	inactive					
C[C@H](NC(c1cccc(C[P+](=O)O)c1)[C@H](C)O)c1ccc(Cl)c(Cl)c1 (stereo not given in full)	inactive	inactive	inactive	inactive	inactive					
